Experimental data from PubChem BioAssay AID2778 (National Center for Advancing Translational Sciences (NCATS), 2010).
Records with an inconclusive call do not appear. Activity calls are given as the source filed them. Calls come from the whole dose curve; as a rule, active = well fitted inhibition curve with a large enough effect; inconclusive = small, poorly fitted or top-dose-only effect, or effect the other way; inactive = flat fitted curve, though single readings scatter.

What follows are compounds tested against Menin (Homo sapiens) (UniProt O00255) (assay: Confirmation of Inhibitors Targeting the Menin-MLL Interaction in MLL Related Leukemias: Confirmation in an HTRF (commercial TR-FRET) Assay using His-tagged menin and biotin-labeled MLL peptide). Details: His-menin / biotin-MLL peptide binding; series mostly up to 126 µM; activity change, negative = inhibition: at the top concentration.
Sequence of Menin (Homo sapiens) (O00255 whole entry, looked up): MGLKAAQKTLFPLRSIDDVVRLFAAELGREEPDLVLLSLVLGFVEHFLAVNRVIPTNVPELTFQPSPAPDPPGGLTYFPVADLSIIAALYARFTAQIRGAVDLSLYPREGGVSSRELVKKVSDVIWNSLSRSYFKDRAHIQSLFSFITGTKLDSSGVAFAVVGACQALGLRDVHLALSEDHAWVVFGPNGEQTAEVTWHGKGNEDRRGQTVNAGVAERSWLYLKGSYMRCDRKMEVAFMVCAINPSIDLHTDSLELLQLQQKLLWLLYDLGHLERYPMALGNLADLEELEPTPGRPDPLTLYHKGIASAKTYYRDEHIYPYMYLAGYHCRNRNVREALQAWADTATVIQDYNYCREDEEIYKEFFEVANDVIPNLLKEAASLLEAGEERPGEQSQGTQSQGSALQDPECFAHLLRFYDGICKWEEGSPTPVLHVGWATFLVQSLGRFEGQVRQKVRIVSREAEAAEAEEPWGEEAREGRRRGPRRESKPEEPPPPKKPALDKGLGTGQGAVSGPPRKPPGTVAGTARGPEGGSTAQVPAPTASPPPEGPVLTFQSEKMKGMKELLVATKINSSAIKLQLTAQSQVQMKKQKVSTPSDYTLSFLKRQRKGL
Description: qHTS Assay for Inhibitors Targeting the Menin-MLL Interaction in MLL Related Leukemias
NIH Chemical Genomics Center [NCGC]
NIH Molecular Libraries Probe Centers Network [MLPCN]
Assay Submitter (PI): Jolanta Grembecka, Tomasz Cierpicki, University of Virginia
Translocations of the MLL (Mixed Lineage Leukemia) gene are frequently found in human leukemias affecting both children and adults. Fusion of MLL to one of more than 60 genes results in generation of oncogenic proteins upregulating Hox genes, which are vital to blood cell development. Patients harboring fusion of the MLL gene suffer from aggressive leukemias and respond poorly to available therapies. All of the oncogenic fusion proteins have a preserved N-terminal fragment of MLL that has been identified to interact with menin. It has been recently discovered that association with menin is critical to the leukemogenic activity of the MLL fusion oncoproteins. Selective targeting of the menin-MLL interaction could provide an attractive therapeutic approach to develop novel drugs for MLL-related leukemias. Small molecules blocking the menin-MLL interaction should reverse the oncogenic potential of MLL fusion proteins.
We have developed and optimized a fluorescence polarization-based assay for the identification of Menin-MLL inhibitors. The assay was run employing two different MLL-derived peptides. The present assay uses a 12 amino acid peptide labeled with fluorescein at its N-terminus. This peptide consists of the menin high affinity binding motif from MLL and is potently bound by menin. Another peptide with a mutated sequence, labeled with Texas Red, was used in parallel as a less stringent screen for inhibitors.
The present assay uses an alternate technology to confirm hits from the primary screen - homogeneous time resolved fluorescence (HTRF).
The Menin protein, the MLL-wild type (w.t.) derived peptide (N-terminal 12 amino acids), the MLL-derived peptide labeled with Texas Red and the MLL-w.t. peptide labeled with Fluorescein were kindly supplied by laboratory of Dr. Jolanta Grembecka, University of Virginia. All protein and peptide solutions were stored in single use aliquots at -80C. The Eu3+ Cyrptate-conjugated mouse monoclonal antibody anti-6 Histidine (Eu3+-AB) and the Streptavidin-XL665 conjugate (XL665) were purchased from Cisbio International (Bedford, MA). All antibody and XL665 conjugate solution stocks were stored in single use aliquots at -20C. The Buffer components for all assays were purchased from Sigma-Aldrich (St. Louis, MO) and Invitrogen (Carlsbad, CA).
1. HTRF reaction buffer: 50 mM Tris-HCl pH 7.5, 50 mM NaCl, 1mM DTT.
Before use, 0.05% BSA is added.
2. His6-Menin protein, MLL-w.t. labeled with biotin.
Stored in singe use aliquots at -80C.
3. MLL-w.t. unlabeled peptide as positive control: 10 uM final in HTRF buffer.
1. Prepare His6-Menin at 200 nM, MLL-w.t.-biotin at 80 nM in HTRF buffer.
2. Prepare His6-Menin at 200 nM, MLL-w.t.-biotin at 80 nM and 10 uM MLL-w.t. unlabeled mixture in HTRF buffer.
3. Dispense 10 ul per well of reagent in step 1 in columns 2, 4-24 in a black 384 well plate, dispense 10 ul per well of reagents from steps 2 in column 1. Incubate plate at ambient for 15 minutes.
4. Transfer 1 uL per well of compound to plate and incubate at ambient for 1 hr.
5. Dispense 10uL of the donor (6His-Cryptate, 3.5 nM final conc.) and acceptor (SA_XL, 10nM final conc.) complex in the HTRF buffer with 0.01% BSA. Incubate for 1h.
% is set by controls: 0 for no effect and ±100 for the full control effect; potency is the fitted concentration of half-maximal effect.

SMILES | activity change, negative = inhibition | Potency
C=C1CCC[C@]2(C)C[C@H]3OC(=O)C(CNCCN(CC)CC)[C@H]3CC12 (stereo not given in full) | 0.515% (inactive) | –
c1ccc2c(c1)NCC1CCCN21 (stereo not given) | -0.883% (inactive) | –
CSC[C@@H]1NC(=S)N(c2ccc(C)cc2)C1=O | -2.46% (inactive) | –
CC(NC(=O)c1cnc2ccccc2n1)c1ccccc1 (stereo not given) | -5.38% [at 383 µM] (inactive) | –
CCc1oc2ccccc2c1C(=O)c1cc(Br)c(O)c(Br)c1 | -10.4% (inactive) | –
O=C1C(SCCO)=C(SCCO)C(=O)c2ccccc21 | – | 39.8 µM (active)
COC(=O)COc1ccc(C(C2C(=O)CC(C)(C)CC2=O)C2C(=O)CC(C)(C)CC2=O)cc1 | -6.86% (inactive) | –
C[C@@H]1CN(C(=O)c2nc3ccc(Cl)cn3c2CNCC[C@@H]2C[C@@H]3C=C[C@H]2C3)C[C@H](C)O1 | -3.93% (inactive) | –
CN(C)CCCNCC(=O)c1c(-c2ccccc2)n(C)c2ccccc12 | 3.68% (inactive) | –
O=C(O)c1cc(S(=O)(=O)O)cc(Nc2c3ccccc3nc3ccccc23)c1O | 3.8% [at 383 µM] (inactive) | –
CN1CCN(CC(=O)Nc2ccc(S(=O)(=O)N(C)C)cc2)CC1 | 0.239% (inactive) | –
COc1ccccc1/C=C/C(=O)NC(=S)Nc1ccc(S(=O)(=O)N(C)c2ccccc2)cc1 | -19.3% (inactive) | –
NC(=O)C1CCN(C2=C(Cl)C(=O)c3ccccc3C2=O)CC1 | 26% [at 383 µM] (inactive) | –
C[C@H](NC(=O)c1cc2c(cn1)[nH]c1ccccc12)C(=O)O | – | 79.4 µM (active)
O=C(CSc1nc(O)cc(=O)n1-c1ccccc1)c1ccc(Br)cc1 | -24.8% (inactive) | –
C=C(C)[C@@H]1CC=C(CN2CCN(Cc3ccccc3)CC2)CC1 | 4.46% (inactive) | –
CC(c1ccncn1)N(C)Cc1nc(-c2ccc(C(F)(F)F)cc2)no1 (stereo not given) | 7.72% (inactive) | –
CCCC(=O)NC(c1ccccc1Cl)c1ccc2cccnc2c1O (stereo not given) | -11.8% (inactive) | –
CN[C@H]1[C@H](O)[C@@H](O[C@@H]2[C@H](O)[C@@H](O[C@H]3OC(CN)=CC[C@H]3N)[C@@H](N)C[C@H]2N)OC[C@@]1(C)O | -7.69% (inactive) | –
CCC(=O)NC(=S)Nc1ccc(NC(=S)NC(=O)c2ccc(C)cc2)cc1 | -19.9% (inactive) | –

SMILES | activity change, negative = inhibition | Potency
CCCN1CCN(CC(O)COC(c2ccc(OC)cc2)c2ccc(OC)cc2)CC1 (stereo not given) | -2.05% (inactive) | –
Oc1ccc(Nc2ncnc3c2oc2ccccc23)cc1 | -8.71% [at 383 µM] (inactive) | –
NS(=O)(=O)c1ccc(NC(=O)c2ccc(-c3ccccc3)cc2)cc1 | – | 63.1 µM (active)
Cc1ccc(-c2cc(C(=O)Nc3cc(C)ccc3O)no2)cc1 | -8.8% (inactive) | –
CN(C)CCCOc1ccc2c(c1)Sc1ccccc1CC2=O | -10.1% (inactive) | –
CCOc1ccc(-c2nn(-c3ccccc3)cc2/C=C2\SC(N)=NC2=O)cc1C | -18.9% [at 383 µM] (inactive) | –
Cn1c(=O)n(C)c2cc3[nH]cnc3cc21 | 5.86% (inactive) | –
Cc1cccc(Nc2nnc(SCC(=O)NC(=O)Nc3ccc4c(c3)OCCO4)s2)c1 | -25.2% (inactive) | –
Cc1sc2ncnc(NC3CCN(Cc4ccccc4)CC3)c2c1C | – | 126 µM (active)
CC1CN(c2c3c(nc4ncnn24)CCCC3)CC(C)O1 (stereo not given) | -3.06% (inactive) | –
O=C(CSc1nnc(-c2c[nH]c3ccccc23)o1)c1ccc(-c2ccccc2)cc1 | -14.1% (inactive) | –
O=C(O)CSc1cc(NS(=O)(=O)c2ccc(Br)cc2)c2ccccc2c1O | – | 89.1 µM (active)
CC(=O)c1ccc2c(c1)N(CCCN1CCC(CCO)CC1)c1ccccc1S2 | 7.56% [at 62.9 µM] (inactive) | –
COc1ccc(CNC(=O)C(c2ccc(O)cc2)N(Cc2ccco2)C(=O)c2snc(C(N)=O)c2N)cc1 (stereo not given) | -9.89% (inactive) | –
Cc1c(F)cccc1NS(=O)(=O)c1ccc2c(c1)c(C)cc(=O)n2C | 7.52% (inactive) | –
CC(C)Sc1nc(N2CCOCC2)c2c3c(sc2n1)COC(C)(C)C3 | – | 316 µM (active)
O=[N+]([O-])CC(c1ccccc1)P(=O)(c1ccccc1)c1ccccc1 (stereo not given) | 0.121% (inactive) | –
O=C(CSc1nnnn1-c1ccc(O)cc1)N1N=C(c2ccc3ccccc3c2)CC1c1ccccc1 (stereo not given) | -19.9% (inactive) | –
CCOc1ccc(CCNC(=O)C(C)N2C(=O)CC(C)(C)Sc3ccccc32)cc1 (stereo not given) | 10.9% (inactive) | –
CCc1ccc(CNC(=O)CCS(=O)(=O)Cc2ccccc2F)cc1 | 3.6% (inactive) | –
